Test systems include FGFR1; FGFR2; FGFR3; FGFR4; FGR; FLT1; FLT3-autoinhibited; FLT3; FLT4; FRK.
Holding throughout (details): concentration: 1 μM,replicates: in singlicate; n = 1

Each structure is given as a SMILES string.
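Also: KINOMEscan kinase panel screen.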

Consider `FC(F)(F)c1cc(Br)cc(Nc2nccc(-c3cnn4ncccc34)n2)c1` [GW810578], for which the “%Inh” value in the assay on FGFR1 is 4%; with FGFR2, 0%; in the assay with FGFR3 it was 0%; with FGFR4 it was 77%; in the assay on FGR it was 16%; with FLT1, 30%. Also, the “%Inh” value stood at 70% in the assay with FLT3-autoinhibited, 95.7% with FLT3, 6% with FLT4 and 0% in the assay with FRK.

`COc1cc2c(Nc3ccc(NC(=O)c4ccccc4)cc3)ncnc2cc1OCCCN1CCOCC1` [GSK301329]: the “%Inh” value is recorded as 0% with FGFR1; 0% with FGFR2; 6% in the assay with FGFR3; 0% in the assay with FGFR4; 35% with FGR; 26% in the assay with FLT1. The “%Inh” value worked out at 0% in the assay on FLT3-autoinhibited, 35% in the assay with FLT3, 5% with FLT4 and 7% in the assay with FRK.

On to `Cn1cc(-c2cccc3c(N)c(C(N)=O)nnc23)cn1`, for which the “%Inh” value with FGFR1 was 25%; in the assay with FGFR2 it was 2%; in the assay on FGFR3 it was 12%; in the assay with FGFR4 it was 9%; with FGR it was 9%; with FLT1, 0%. Besides, the “%Inh” value turned out to be 30% with FLT3-autoinhibited, 27% in the assay on FLT3, 15% in the assay on FLT4 and 2% in the assay on FRK.

As to `O=C(Nc1cccc(Oc2ccc3nccn3n2)c1)Nc1cccc(C(F)(F)F)c1`, the “%Inh” value in the assay on FGFR1 turned out to be 29%; in the assay on FGFR2 it was 4%; in the assay on FGFR3, 0%; in the assay with FGFR4, 0%; with FGR it was 18%; in the assay on FLT1, 93.2%. For the same compound, the “%Inh” value in the assay with FLT3-autoinhibited is reported as 0%; with FLT3, 59%; in the assay on FLT4, 99%; in the assay with FRK, 77%.

As to `CN(c1cccc(CNc2nc(Nc3ccc4c(c3)CC(=O)N4)ncc2C(F)(F)F)c1)S(C)(=O)=O`, the “%Inh” value in the assay with FGFR1 was found to be 26%; in the assay on FGFR2, 31%; with FGFR3 it was 11%; in the assay on FGFR4 it was 0%; in the assay on FGR, 25%; in the assay with FLT1, 35%. The “%Inh” value turned out to be 39% with FLT3-autoinhibited, 98.7% with FLT3, 38% with FLT4 and 0% in the assay on FRK.

For the compound `O=C(Nc1ccccc1)c1cccc(Oc2ccc3nccn3n2)c1`, the “%Inh” value is on record as 41% with FGFR1; 19% with FGFR2; 20% in the assay with FGFR3; 0% in the assay on FGFR4; 10% in the assay with FGR; 79% in the assay with FLT1. For the same compound, the “%Inh” value is reported as 16% in the assay with FLT3-autoinhibited, 0% in the assay with FLT3, 5% with FLT4 and 0% with FRK.

Take `Cl.Nc1n[nH]c2cc(-c3ccccn3)ccc12` [GSK2189892]: the “%Inh” value with FGFR1 is 0%; in the assay with FGFR2, 15%; in the assay with FGFR3, 0%; with FGFR4, 0%; in the assay on FGR it was 10%; in the assay with FLT1 it was 19%. Also, the “%Inh” value is given as 0% with FLT3-autoinhibited, 0% in the assay on FLT3, 0% in the assay with FLT4 and 1% in the assay with FRK.

For the compound `Cc1n[nH]c2cc(Nc3ccnc(Nc4cccc(CN5CCOCC5)c4)n3)ccc12` [GW682569], the “%Inh” value in the assay on FGFR1 was determined as 15%; with FGFR2, 0%; in the assay with FGFR3, 32%; with FGFR4, 0%; in the assay with FGR, 49%; in the assay with FLT1, 70%. Besides, the “%Inh” value with FLT3-autoinhibited was determined as 18%; in the assay on FLT3, 68%; with FLT4 it was 65%; with FRK it was 0%.

For the compound `Cc1cccc(-c2nc(Nc3ccncc3)c3sccc3n2)n1` [GW869641], the “%Inh” value in the assay on FGFR1 was determined as 16%; in the assay with FGFR2, 0%; with FGFR3 it was 7%; in the assay on FGFR4, 8%; in the assay on FGR, 11%; with FLT1, 26%. Besides, the “%Inh” value in the assay with FLT3-autoinhibited is 14%; in the assay with FLT3 it was 41%; in the assay on FLT4, 15%; with FRK it was 1%.

Regarding `CCCC(=O)Nc1n[nH]c2ncccc12` [SB-601436], the “%Inh” value is 0% in the assay with FGFR1; 0% in the assay with FGFR2; 0% in the assay on FGFR3; 0% in the assay on FGFR4; 30% in the assay with FGR; 0% in the assay on FLT1. The “%Inh” value was found to be 0% in the assay on FLT3-autoinhibited, 13% in the assay with FLT3, 0% in the assay on FLT4 and 0% in the assay with FRK.

On to `CC(=O)c1c(-c2ccncc2)[nH]c(-c2ccncc2)c1C` [GW493036], for which the “%Inh” value is given as 0% with FGFR1; 0% in the assay with FGFR2; 0% with FGFR3; 9% with FGFR4; 27% with FGR; 10% with FLT1. In addition, the “%Inh” value in the assay with FLT3-autoinhibited, in the assay on FLT3, with FLT4 and with FRK was 0% each time.

Take `COc1cccc(OC)c1C(=O)Nc1cccc(-c2nn3ccccc3c2-c2ccnc(Nc3cccc(F)c3)n2)c1` [GSK361065]: the “%Inh” value in the assay on FGFR1 was found to be 11%; with FGFR2 it was 0%; in the assay on FGFR3 it was 0%; with FGFR4, 0%; in the assay on FGR, 23%; in the assay on FLT1 it was 32%. Besides, the “%Inh” value in the assay with FLT3-autoinhibited is 0%; in the assay on FLT3, 49%; in the assay with FLT4, 27%; with FRK, 16%.

`O=c1[nH]cc(-c2ccc(O)cc2)c2sc(-c3ccncc3)cc12` [GSK1033723]: the “%Inh” value with FGFR1 was determined as 0%; with FGFR2, 0%; with FGFR3, 16%; in the assay with FGFR4, 13%; with FGR, 21%; in the assay with FLT1, 9%. Besides, the “%Inh” value with FLT3-autoinhibited is 0%; in the assay with FLT3, 0%; with FLT4, 1%; in the assay with FRK it was 0%.

Turning to `Cn1ccc2ncnc(Oc3ccc(NC(=O)Nc4cnn(C(C)(C)C)c4)c(Cl)c3)c21`, the “%Inh” value was 14% in the assay on FGFR2; 1% in the assay on FGFR3; 0% in the assay with FGFR4; 10% in the assay on FGR; 97.4% in the assay on FLT1; 8% in the assay on FLT3-autoinhibited. The “%Inh” value in the assay on FLT3 is on record as 99.2%; with FLT4, 98.3%; with FRK it was 70%.

Regarding `Cn1ccc2ncnc(Oc3ccc(NC(=O)Nc4cc(C(C)(C)C)on4)c(Cl)c3)c21`, the “%Inh” value in the assay on FGFR2 was determined as 72%; in the assay on FGFR3, 23%; in the assay on FGFR4 it was 73%; in the assay with FGR, 32%; in the assay on FLT1, 97.6%; in the assay on FLT3-autoinhibited it was 15%. The “%Inh” value was found to be 99.9% in the assay on FLT3, 99.8% in the assay on FLT4 and 96.3% with FRK.

For `c1ccc(Oc2ccc(Nc3ccnc4ccc(-c5ccccn5)cc34)cc2)cc1` [GW407034], the “%Inh” value was 0% in the assay on FGFR1; 34% in the assay with FGFR2; 25% in the assay with FGFR3; 4% with FGFR4; 69% in the assay with FGR; 14% in the assay with FLT1. The “%Inh” value in the assay with FLT3-autoinhibited is 0%; in the assay with FLT3, 0%; in the assay on FLT4, 3%; in the assay on FRK it was 38%.

The values above are taken from PMC5540273 (PLoS ONE, 2017).
